This note sets out measurements from PubChem BioAssay (EPA / NIEHS).

Molecules are shown by their SMILES. Values joined by “and” are separate entries in the source; they are usually repeats but may differ in a detail not shown here. Equal values may be shown once. Active and inactive are the calls of the source. Rule for the calls: active = hit-call score of the fitted dose curve at least 0.9, where 1 is the maximum; inactive = score below 0.9.

Holding throughout (conditions): mRNA level, 48 h; actives raise or lower the signal
Read-out in test [1]: Early growth response protein 1 (EGR1) transcription factor, EGR1 (gene 1958)
The test can be described thus: LTEA_HepaRG_EGR1: Life Technologies and Expression Analysis (LTEA) Assay for Early growth response protein 1 (EGR1) transcription factor using HepaRG (AID 2283490). Summed up:
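HepaRG, 48 h exposure, 8-pt half-log series from 100 uM, 0.5% DMSO vehicle; EGR1 transcript by TaqMan qRT-PCR (Fluidigm array), housekeeping-normalized; bidirectional fit relative to DMSO baseline.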

Read-out in test [2]: Ezrin (EZR), EZR (gene 7430)
The test is described as follows: LTEA_HepaRG_EZR: Life Technologies and Expression Analysis (LTEA) Assay for Ezrin (EZR) using HepaRG (AID 2283491). Summed up:
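EZR transcript levels came from Fluidigm qRT-PCR and were normalized to three housekeeping genes after 48 h chemical exposure of HepaRG cells. Dosing used an 8-point half-log series with a 100 uM top concentration in 0.5% DMSO, tested in duplicate; both directions were fitted versus vehicle.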

Read-out in test [3]: Cytochrome P450 3A7 (Homo sapiens) (UniProt P24462)
The test can be described thus: LTEA_HepaRG_CYP3A7: Life Technologies and Expression Analysis (LTEA) Assay for CYP3A7 using HepaRG (AID 2283492). Summed up:
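Human HepaRG liver cells, 48 h post-plating, switched to serum-free induction medium and exposed in duplicate for 48 h. Dosing: 100 uM top, half-log dilutions, 8 points, 0.5% DMSO vehicle. Read-out: CYP3A7 mRNA, gain or loss fitted against DMSO baseline.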

Read-out in another test: CYP3A5 (gene 1577)
The test is described as follows: LTEA_HepaRG_CYP3A5: Life Technologies and Expression Analysis (LTEA) Assay for CYP3A5 using HepaRG (AID 2283493). The method in brief: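 Readout was CYP3A5 mRNA by qRT-PCR. HepaRG cultures were exposed for 48 h in serum-free induction medium to chemicals at up to 100 uM, and responses were fitted in both directions relative to DMSO vehicle.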

Read-out in test [4]: Fatty Acid-Binding Protein 1 (FABP1), FABP1 (gene 2168)
The test can be described thus: LTEA_HepaRG_FABP1: Life Technologies and Expression Analysis (LTEA) Assay for Fatty Acid-Binding Protein 1 (FABP1) using HepaRG (AID 2283494). The method in brief: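 qRT-PCR readout of FABP1 transcript (normalized to three housekeeping genes) after 48 h chemical exposure of HepaRG cells; eight concentrations, half-log steps, max 100 uM, 0.5% DMSO vehicle; gain or loss fitted relative to DMSO baseline.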

Read-out in test [5]: Cytochrome P450 4A22 (Homo sapiens) (UniProt Q5TCH4)
The test is described as follows: LTEA_HepaRG_CYP4A22: Life Technologies and Expression Analysis (LTEA) Assay for Cytochrome P450 4A22 (CYP4A22) using HepaRG (AID 2283495). Summed up:
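Readout is CYP4A22 transcript induction or loss, quantified by qRT-PCR and normalized to ACTB, GAPDH and POLR2A. Human HepaRG cells receive test chemicals for 48 h at eight half-log concentrations from 100 uM in 0.5% DMSO.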

Read-out in test [6]: Cytochrome P450 7A1 (Homo sapiens) (UniProt P22680)
The test is described as follows: LTEA_HepaRG_CYP7A1: Life Technologies and Expression Analysis (LTEA) Assay for Cytochrome P450 7A1 (CYP7A1) using HepaRG (AID 2283496). Summed up:
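Using 0.5% DMSO as vehicle and baseline, chemicals were tested in duplicate over an 8-point range from 100 uM on HepaRG cells for 48 h; qRT-PCR signals were normalised to ACTB, GAPDH and POLR2A.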

Read-out in test [7]: Glutathione S-Transferase (GSTA2), GSTA2 (gene 2939)
The test is described as follows: LTEA_HepaRG_GSTA2: Life Technologies and Expression Analysis (LTEA) Assay for Glutathione S-Transferase (GSTA2) using HepaRG (AID 2283497). The method in brief: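 qRT-PCR readout of GSTA2 transcript, normalized to three housekeeping genes, fitted bidirectionally against 0.5% DMSO baseline. Differentiated HepaRG cells received compound for 48 h at 8 concentrations (top 100 uM, half-log steps).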

Read-out in test [8]: Glutamate-cysteine ligase catalytic (GCLC), GCLC (gene 2729)
The test can be described thus: LTEA_HepaRG_GCLC: Life Technologies and Expression Analysis (LTEA) Assay for Glutamate-cysteine ligase catalytic (GCLC) using HepaRG (AID 2283498). Summed up: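 HepaRG, 48 h exposure, 8-pt half-log series from 100 uM, 0.5% DMSO vehicle; TaqMan qRT-PCR for GCLC mRNA, housekeeping-normalized; bidirectional curve fit vs DMSO baseline.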

Read-out in test [9]: Glutamate-cysteine ligase regulatory (GCLM), GCLM (gene 2730)
The test is described as follows: LTEA_HepaRG_GCLM: Life Technologies and Expression Analysis (LTEA) Assay for Glutamate-cysteine ligase regulatory (GCLM) using HepaRG (AID 2283500). The method in brief:
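In this multiplexed HepaRG gene-expression assay, GCLM mRNA change after 48 h treatment (8 concentrations, max 100 uM) was scored against DMSO by bidirectional curve fitting.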

Read-out in test [10]: Glutathione S-transferase M3 (GSTM3), GSTM3 (gene 2947)
The test can be described thus: LTEA_HepaRG_GSTM3: Life Technologies and Expression Analysis (LTEA) Assay for Glutathione S-transferase M3 (GSTM3) using HepaRG (AID 2283501). Summed up:
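HepaRG, plated 48 h, then serum-free induction medium; test chemical 48 h, duplicate; 100 uM top, half-log x8, 0.5% DMSO. Read-out: GSTM3 mRNA (TaqMan qRT-PCR, Fluidigm array). Bidirectional fit vs DMSO.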

Read-out in test [11]: Heat shock 70 kDa protein 1 (HSPA1A), gene 3303
The test can be described thus: LTEA_HepaRG_HSPA1A: Life Technologies and Expression Analysis (LTEA) Assay for Heat shock 70 kDa protein 1 (HSPA1A) using HepaRG (AID 2283502). Summed up: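 An oxidative-stress marker readout: HepaRG cells treated 48 h in duplicate with an eight-point series (highest 100 uM) had HSPA1A mRNA quantified by TaqMan qRT-PCR. Activity was fitted in both directions using 0.5% DMSO as baseline.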

Read-out in test [12]: Hypoxia-inducible factor 1-alpha (Homo sapiens) (UniProt Q16665)
The test is described as follows: LTEA_HepaRG_HIF1A: Life Technologies and Expression Analysis (LTEA) Assay for Hypoxia-inducible factor 1 (HIF1A) Trancription factor using HepaRG (AID 2283503).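 Note: HIF1A transcript by TaqMan qRT-PCR normalized to ACTB GAPDH and POLR2A.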 The method in brief:
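Gain- or loss-of-signal HIF1A mRNA changes are fitted against a DMSO baseline. HepaRG cultures receive eight concentrations, highest 100 uM, for 48 h in serum-free induction medium with 0.5% DMSO.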

Read-out in test [13]: 3-Hydroxy-3-Methylglutaryl-CoA Synthase 2 (HMGCS2), HMGCS2 (gene 3158)
The test can be described thus: LTEA_HepaRG_HMGCS2: Life Technologies and Expression Analysis (LTEA) Assay for 3-Hydroxy-3-Methylglutaryl-CoA Synthase 2 (HMGCS2) using HepaRG (AID 2283504). The method in brief:
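HepaRG, plated 48 h then switched to serum-free induction media; cmpd 8-pt, max 100 uM, 1/2-log, 0.5% DMSO, n=2, 48 h. HMGCS2 mRNA by Fluidigm TaqMan qRT-PCR, ACTB/GAPDH/POLR2A norm; bidirectional fit vs DMSO.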

Read-out in a further test: HGF (gene 3082)
The test can be described thus: LTEA_HepaRG_HGF: Life Technologies and Expression Analysis (LTEA) Assay for Hepatocyte Growth Facto (HGF) using HepaRG (AID 2283505). The method in brief:
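Read-out is HGF transcript level by qRT-PCR, normalized to three housekeeping genes, fitted bidirectionally against 0.5% DMSO vehicle. Human HepaRG cells received test chemicals for 48 h at up to 100 uM.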

Read-out in test [14]: Insulin Like Growth Factor 1 (IGF1), IGF1 (gene 3479)
The test can be described thus: LTEA_HepaRG_IGF1: Life Technologies and Expression Analysis (LTEA) Assay for Insulin Like Growth Factor 1 (IGF1) using HepaRG (AID 2283506). The method in brief: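 Endpoint: IGF1 mRNA change by qRT-PCR, housekeeping-normalized, fitted bidirectionally relative to 0.5% DMSO vehicle. Human HepaRG cells were treated 48 h in serum-free induction medium, eight half-log concentrations topping at 100 uM.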

Read-out in test [15]: Intercellular Adhesion Molecule 1 (ICAM1), ICAM1 (gene 3383)
The test can be described thus: LTEA_HepaRG_ICAM1: Life Technologies and Expression Analysis (LTEA) Assay for Intercellular Adhesion Molecule 1 (ICAM1) using HepaRG (AID 2283507). Summed up:
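Readout is qRT-PCR mRNA level, normalized to three housekeeping genes and fitted bidirectionally against 0.5% DMSO vehicle. Human HepaRG cultures received compound for 48 h, top concentration 100 uM with half-log dilutions.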

Read-out in test [16]: Interleukin 6 (IL6), IL6 (gene 3569)
The test is described as follows: LTEA_HepaRG_IL6: Life Technologies and Expression Analysis (LTEA) Assay for Interleukin 6 (IL6) using HepaRG (AID 2283509). Summed up: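 qRT-PCR read-out of IL6 transcript, normalized to three housekeeping genes, after 48 h chemical exposure of HepaRG cells; 8-point half-log series, top 100 uM, 0.5% DMSO vehicle. Bidirectional curve fitting against DMSO baseline.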

Cytochrome P450 3A7 (Homo sapiens), sequence (P24462 whole entry, looked up): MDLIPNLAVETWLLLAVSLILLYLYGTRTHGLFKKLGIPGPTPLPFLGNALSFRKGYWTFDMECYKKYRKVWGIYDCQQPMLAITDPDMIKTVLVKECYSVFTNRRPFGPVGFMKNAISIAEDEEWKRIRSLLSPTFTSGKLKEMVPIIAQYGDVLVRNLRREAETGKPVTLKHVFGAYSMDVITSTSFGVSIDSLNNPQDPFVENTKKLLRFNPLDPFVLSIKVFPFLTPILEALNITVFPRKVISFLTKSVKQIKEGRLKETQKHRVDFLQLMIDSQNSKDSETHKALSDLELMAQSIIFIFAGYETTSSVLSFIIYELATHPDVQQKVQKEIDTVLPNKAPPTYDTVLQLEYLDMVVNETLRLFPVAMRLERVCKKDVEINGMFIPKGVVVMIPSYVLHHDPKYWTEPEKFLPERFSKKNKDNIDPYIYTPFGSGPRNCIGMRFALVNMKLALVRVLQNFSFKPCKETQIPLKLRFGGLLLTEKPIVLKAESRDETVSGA
Hypoxia-inducible factor 1-alpha (Homo sapiens), sequence (Q16665 whole entry, looked up): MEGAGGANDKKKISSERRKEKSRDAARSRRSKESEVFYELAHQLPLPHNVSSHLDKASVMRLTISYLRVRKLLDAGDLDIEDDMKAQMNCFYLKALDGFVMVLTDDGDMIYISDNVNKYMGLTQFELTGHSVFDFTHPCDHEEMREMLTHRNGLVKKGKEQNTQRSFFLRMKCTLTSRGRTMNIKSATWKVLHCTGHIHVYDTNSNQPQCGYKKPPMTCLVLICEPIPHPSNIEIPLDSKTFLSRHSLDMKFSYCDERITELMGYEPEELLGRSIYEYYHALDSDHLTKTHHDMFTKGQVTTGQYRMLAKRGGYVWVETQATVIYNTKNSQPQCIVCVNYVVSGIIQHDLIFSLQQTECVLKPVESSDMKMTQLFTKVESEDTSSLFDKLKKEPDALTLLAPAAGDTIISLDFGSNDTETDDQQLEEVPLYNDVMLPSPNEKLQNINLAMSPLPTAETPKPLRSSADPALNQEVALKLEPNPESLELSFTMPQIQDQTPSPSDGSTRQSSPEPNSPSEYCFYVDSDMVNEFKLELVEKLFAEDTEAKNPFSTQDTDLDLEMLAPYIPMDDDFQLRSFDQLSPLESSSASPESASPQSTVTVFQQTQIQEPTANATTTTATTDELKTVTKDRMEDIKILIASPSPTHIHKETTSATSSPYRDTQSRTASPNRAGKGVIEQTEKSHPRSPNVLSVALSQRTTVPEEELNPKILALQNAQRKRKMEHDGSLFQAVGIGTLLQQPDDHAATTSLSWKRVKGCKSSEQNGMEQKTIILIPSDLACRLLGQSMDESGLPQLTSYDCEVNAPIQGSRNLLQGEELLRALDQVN

What is called AC50 is the concentration giving half of the maximal activity seen. In the case of `CC(C)(C)C(O)/C(=C\c1ccc(Cl)cc1Cl)n1cncn1` (stereo not given), the AC50 is 33.8 µM (active) in test [1]; 86.6 µM (active) in test [2]; 30.5 µM (active) in test [4]; 21.1 µM (active) in test [5]; 32.6 µM (active) in [6]; 27.3 µM (active) in test [7]. Also, the AC50 was 81.5 µM (active) in [8]; 93.3 µM (active) in test [11]; 82.3 µM (active) in [12]; 30.7 µM (active) in test [13]; 91.2 µM (active) in test [14]; 50 µM (active) in test [15]. The concentration at half-maximal activity (AC50) in test [16] is 94.6 µM (active). For the same molecule, the result (in test [3]; with CYP3A5 (gene 1577); in [9]; in test [10]; with HGF (gene 3082)) was inactive.
Consider `N#Cc1c(Cl)c(Cl)c(Cl)c(C#N)c1Cl`, for which the result (in test [1]; in test [2]; in the test with CYP3A5 (gene 1577); in test [6]; in test [8]; in [9]) was inactive. Also, the result (in [10]; in [12]; in [13]; with HGF (gene 3082); in test [14]; in test [15]) was inactive. The molecule was classed as inactive in [16]. For the same molecule, the AC50 in test [3] was 50 µM (active); in [4] it was 77.7 µM (active); in test [7] it was 34 µM (active); in test [11], 17.3 µM (active).
With `N#CN`, the call (in test [1]; in [2]; in test [3]; with CYP3A5 (gene 1577); in test [4]; in test [5]) was inactive. Moreover, the molecule was classed as inactive in test [6], in test [7], in test [8], in test [9], in [10] and in test [11]. Moreover, the result (in test [12]; in test [13]; with HGF (gene 3082); in test [14]; in test [15]; in [16]) was inactive.
Regarding `O=C1c2ccccc2C(=O)N1SC(Cl)(Cl)Cl`, the call (in [1]; in [2]; in test [3]; in the test with CYP3A5 (gene 1577); in test [4]; in test [5]) was inactive. The molecule was called inactive in test [6], in test [7], in test [8], in test [9], in test [10] and in [11]. Moreover, the molecule was classed as inactive (in test [12]; in [13]; with HGF (gene 3082); in test [14]; in test [15]; in test [16]).
For the molecule `Clc1ccccc1-c1nnc(-c2ccccc2Cl)nn1`, the outcome (in [1]; in test [2]; with CYP3A5 (gene 1577); in test [5]; in test [7]; in test [10]) was inactive. Besides, the outcome (in test [11]; in test [12]; in test [13]; in the test with HGF (gene 3082); in test [14]; in test [15]) was inactive. Further, the molecule was classed as inactive in test [16]. Besides, the AC50 is 6.87 µM (active) in test [3], 18.8 µM (active) in [4], 24 µM (active) in test [6] and 23 µM (active) in test [9].
With `CC(C)(C)C(O)C(Oc1ccc(Cl)cc1)n1cncn1` (stereo not given), the outcome (in test [1]; in test [2]; with CYP3A5 (gene 1577); in test [7]; in test [8]; in test [9]) was inactive. Besides, the outcome (in test [10]; in test [11]; in test [12]; in the test with HGF (gene 3082); in test [15]; in [16]) was inactive. Besides, the half-maximal activity concentration (AC50) in [4] was 50 µM (active) and 21.4 µM (active); in test [5], 12.8 µM (active) and 14.6 µM (active) and 18 µM (active); in test [6], 8.02 µM (active) and 9.92 µM (active) and 1.24 µM (active); in test [13] it was 21 µM (active) and 32.8 µM (active) and 21.6 µM (active); in test [14], 16 µM (active) and 23.4 µM (active) and 14.4 µM (active).
